Unmarked numbers belong to inactive results.

1 molecule from the supplement of paper PMC11732987, “Enantioselective OTUD7B fragment discovery through chemoproteomics screening and high-throughput optimisation” (Communications Chemistry, 2025) can be followed below.

Common to all, as to assay: log2 ratio of Biotin-Ahx-Ub-VS probe labelling (fragment/DMSO); higher = less target engagement (more negative = stronger competition), active = hit call of the paper (q ≤ 0.05, log2 ratio ≤ -1)
Holding throughout (conditions): compound concentration: 200 uM; treatment time: 3 h

One assay has as its target USP16 (UniProt Q9Y5T5). In a few lines: (§1)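 Labelled DUBs were enriched with NeutrAvidin, digested with LysC and trypsin, and run by diaPASEF LC-MS/MS. The labelling used Biotin-Ahx-Ub-VS at 0.5 µM final for 1 h on HEK293T lysate (495 µg per sample) previously treated in triplicate with fragment at 200 µM or vehicle for 3 h. Values are average log2 fragment/vehicle ratios by unpaired t-test on global-median-normalised Spectronaut quantities of proteins with ≥2 unique peptides.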

The next assay deals with T1, USP19 (UniProt O94966).
T1 sequence (whole entry): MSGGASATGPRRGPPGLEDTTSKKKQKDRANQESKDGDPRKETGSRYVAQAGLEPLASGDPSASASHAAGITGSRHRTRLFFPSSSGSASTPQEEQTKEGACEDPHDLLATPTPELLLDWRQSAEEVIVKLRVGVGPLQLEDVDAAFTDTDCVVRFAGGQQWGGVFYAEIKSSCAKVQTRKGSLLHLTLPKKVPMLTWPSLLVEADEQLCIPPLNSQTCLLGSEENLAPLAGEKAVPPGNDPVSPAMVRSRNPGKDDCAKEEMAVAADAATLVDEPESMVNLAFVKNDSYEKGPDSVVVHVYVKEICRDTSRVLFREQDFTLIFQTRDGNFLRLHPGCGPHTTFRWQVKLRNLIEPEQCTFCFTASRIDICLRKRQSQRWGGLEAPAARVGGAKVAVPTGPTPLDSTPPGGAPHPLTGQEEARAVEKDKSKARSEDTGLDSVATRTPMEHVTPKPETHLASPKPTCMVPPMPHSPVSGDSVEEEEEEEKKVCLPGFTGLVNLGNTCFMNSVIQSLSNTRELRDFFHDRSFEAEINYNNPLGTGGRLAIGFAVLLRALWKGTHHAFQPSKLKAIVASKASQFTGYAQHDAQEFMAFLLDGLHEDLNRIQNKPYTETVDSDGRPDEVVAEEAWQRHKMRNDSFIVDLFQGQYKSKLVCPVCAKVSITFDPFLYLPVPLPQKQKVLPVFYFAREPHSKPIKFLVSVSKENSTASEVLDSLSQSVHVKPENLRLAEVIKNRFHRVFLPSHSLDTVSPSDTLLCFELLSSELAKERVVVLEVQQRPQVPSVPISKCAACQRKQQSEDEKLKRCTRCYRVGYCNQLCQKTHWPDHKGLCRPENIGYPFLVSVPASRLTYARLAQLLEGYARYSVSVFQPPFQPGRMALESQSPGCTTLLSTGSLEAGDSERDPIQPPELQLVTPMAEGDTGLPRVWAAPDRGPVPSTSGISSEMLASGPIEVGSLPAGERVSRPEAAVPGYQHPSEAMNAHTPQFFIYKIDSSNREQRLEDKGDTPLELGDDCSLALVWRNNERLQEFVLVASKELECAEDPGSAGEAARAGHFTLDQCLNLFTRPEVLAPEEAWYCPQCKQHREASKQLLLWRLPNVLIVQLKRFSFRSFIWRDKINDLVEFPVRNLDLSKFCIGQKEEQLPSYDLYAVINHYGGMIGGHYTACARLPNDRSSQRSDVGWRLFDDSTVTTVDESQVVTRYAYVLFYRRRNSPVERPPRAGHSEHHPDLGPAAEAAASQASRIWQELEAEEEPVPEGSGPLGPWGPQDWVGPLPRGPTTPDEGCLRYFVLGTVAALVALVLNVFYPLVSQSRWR
The procedure, abridged: as §1

Another assay has as its target USP24 (UniProt Q9UPU5). In a few lines: as §1
Another assay has as its target T2, USP25 (UniProt Q9UHP3).
T2 sequence (whole entry): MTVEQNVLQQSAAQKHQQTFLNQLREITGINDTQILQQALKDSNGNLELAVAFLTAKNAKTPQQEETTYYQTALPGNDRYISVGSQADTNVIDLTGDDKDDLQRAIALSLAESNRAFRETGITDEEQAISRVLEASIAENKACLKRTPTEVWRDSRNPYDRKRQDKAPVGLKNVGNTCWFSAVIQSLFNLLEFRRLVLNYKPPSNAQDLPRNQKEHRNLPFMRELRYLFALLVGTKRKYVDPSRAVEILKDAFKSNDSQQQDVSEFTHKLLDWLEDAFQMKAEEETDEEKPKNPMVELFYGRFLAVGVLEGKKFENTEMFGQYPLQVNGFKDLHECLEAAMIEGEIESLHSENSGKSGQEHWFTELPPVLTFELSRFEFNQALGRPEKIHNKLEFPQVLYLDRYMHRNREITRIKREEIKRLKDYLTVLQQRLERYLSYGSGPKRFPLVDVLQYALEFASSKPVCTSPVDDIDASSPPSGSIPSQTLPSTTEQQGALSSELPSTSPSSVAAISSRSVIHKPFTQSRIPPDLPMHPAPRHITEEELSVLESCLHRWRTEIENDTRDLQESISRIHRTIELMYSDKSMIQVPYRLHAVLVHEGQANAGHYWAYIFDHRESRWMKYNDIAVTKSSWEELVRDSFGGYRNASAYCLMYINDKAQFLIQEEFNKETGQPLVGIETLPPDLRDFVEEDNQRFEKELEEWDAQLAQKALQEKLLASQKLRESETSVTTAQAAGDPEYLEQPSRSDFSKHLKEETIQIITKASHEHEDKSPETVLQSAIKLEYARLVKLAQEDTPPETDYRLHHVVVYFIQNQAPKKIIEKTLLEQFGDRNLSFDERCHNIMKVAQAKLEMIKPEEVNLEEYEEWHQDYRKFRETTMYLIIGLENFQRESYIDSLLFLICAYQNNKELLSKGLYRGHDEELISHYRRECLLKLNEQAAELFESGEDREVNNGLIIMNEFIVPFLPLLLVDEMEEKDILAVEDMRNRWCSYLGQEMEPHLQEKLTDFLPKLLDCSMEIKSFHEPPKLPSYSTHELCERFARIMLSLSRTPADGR
In a few lines:
as §1

The target of another assay is T3, USP28 (UniProt Q96RU2).
T3 sequence (whole entry): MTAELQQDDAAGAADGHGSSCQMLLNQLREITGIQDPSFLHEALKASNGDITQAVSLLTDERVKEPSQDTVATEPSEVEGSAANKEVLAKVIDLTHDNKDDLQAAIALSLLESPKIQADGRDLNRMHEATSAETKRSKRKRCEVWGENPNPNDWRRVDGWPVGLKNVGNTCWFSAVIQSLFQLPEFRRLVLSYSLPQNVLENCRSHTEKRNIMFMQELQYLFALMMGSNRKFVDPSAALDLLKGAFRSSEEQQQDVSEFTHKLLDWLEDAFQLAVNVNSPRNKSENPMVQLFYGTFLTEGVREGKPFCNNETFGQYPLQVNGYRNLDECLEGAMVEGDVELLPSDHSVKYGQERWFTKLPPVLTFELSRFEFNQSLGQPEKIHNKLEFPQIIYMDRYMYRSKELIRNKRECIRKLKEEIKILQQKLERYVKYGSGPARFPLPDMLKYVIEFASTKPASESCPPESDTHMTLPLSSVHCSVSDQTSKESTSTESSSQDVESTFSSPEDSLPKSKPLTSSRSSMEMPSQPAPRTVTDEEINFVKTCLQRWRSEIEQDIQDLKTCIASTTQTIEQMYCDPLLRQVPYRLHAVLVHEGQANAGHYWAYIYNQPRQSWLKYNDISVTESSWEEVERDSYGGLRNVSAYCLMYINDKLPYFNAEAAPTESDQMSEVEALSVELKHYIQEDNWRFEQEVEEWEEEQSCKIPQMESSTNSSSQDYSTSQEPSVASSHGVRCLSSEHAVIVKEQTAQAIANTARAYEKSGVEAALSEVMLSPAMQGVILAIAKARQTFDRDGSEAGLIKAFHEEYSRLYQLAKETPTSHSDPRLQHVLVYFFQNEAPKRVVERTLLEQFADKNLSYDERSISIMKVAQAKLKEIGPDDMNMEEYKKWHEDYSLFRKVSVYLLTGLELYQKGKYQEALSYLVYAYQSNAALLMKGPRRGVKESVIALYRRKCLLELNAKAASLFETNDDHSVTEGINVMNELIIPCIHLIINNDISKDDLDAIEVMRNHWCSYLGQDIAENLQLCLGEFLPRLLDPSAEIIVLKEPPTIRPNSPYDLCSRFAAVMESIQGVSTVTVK
The procedure, abridged:
as §1

Chain of USP16 (Q9Y5T5 whole entry, looked up, the tested form may be a part): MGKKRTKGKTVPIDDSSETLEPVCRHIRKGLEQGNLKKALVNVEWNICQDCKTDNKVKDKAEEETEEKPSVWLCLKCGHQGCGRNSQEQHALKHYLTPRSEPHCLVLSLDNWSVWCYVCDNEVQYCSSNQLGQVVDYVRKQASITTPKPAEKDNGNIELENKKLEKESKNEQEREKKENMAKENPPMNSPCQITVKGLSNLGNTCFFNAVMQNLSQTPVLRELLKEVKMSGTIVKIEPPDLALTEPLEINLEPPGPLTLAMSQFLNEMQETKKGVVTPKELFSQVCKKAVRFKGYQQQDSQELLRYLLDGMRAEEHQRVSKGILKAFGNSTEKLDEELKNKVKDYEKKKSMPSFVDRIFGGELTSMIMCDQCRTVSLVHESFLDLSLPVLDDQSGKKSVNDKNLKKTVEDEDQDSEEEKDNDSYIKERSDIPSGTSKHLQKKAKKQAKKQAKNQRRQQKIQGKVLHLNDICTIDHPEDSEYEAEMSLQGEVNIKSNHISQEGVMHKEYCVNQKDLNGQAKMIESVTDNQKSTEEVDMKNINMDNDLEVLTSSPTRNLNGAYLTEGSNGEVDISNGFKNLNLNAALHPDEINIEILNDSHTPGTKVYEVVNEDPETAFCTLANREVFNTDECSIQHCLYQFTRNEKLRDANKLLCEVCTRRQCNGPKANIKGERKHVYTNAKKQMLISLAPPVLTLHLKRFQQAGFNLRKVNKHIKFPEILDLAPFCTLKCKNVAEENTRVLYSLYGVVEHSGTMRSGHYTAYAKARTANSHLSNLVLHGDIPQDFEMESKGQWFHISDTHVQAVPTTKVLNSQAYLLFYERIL
Chain of USP24 (Q9UPU5 whole entry): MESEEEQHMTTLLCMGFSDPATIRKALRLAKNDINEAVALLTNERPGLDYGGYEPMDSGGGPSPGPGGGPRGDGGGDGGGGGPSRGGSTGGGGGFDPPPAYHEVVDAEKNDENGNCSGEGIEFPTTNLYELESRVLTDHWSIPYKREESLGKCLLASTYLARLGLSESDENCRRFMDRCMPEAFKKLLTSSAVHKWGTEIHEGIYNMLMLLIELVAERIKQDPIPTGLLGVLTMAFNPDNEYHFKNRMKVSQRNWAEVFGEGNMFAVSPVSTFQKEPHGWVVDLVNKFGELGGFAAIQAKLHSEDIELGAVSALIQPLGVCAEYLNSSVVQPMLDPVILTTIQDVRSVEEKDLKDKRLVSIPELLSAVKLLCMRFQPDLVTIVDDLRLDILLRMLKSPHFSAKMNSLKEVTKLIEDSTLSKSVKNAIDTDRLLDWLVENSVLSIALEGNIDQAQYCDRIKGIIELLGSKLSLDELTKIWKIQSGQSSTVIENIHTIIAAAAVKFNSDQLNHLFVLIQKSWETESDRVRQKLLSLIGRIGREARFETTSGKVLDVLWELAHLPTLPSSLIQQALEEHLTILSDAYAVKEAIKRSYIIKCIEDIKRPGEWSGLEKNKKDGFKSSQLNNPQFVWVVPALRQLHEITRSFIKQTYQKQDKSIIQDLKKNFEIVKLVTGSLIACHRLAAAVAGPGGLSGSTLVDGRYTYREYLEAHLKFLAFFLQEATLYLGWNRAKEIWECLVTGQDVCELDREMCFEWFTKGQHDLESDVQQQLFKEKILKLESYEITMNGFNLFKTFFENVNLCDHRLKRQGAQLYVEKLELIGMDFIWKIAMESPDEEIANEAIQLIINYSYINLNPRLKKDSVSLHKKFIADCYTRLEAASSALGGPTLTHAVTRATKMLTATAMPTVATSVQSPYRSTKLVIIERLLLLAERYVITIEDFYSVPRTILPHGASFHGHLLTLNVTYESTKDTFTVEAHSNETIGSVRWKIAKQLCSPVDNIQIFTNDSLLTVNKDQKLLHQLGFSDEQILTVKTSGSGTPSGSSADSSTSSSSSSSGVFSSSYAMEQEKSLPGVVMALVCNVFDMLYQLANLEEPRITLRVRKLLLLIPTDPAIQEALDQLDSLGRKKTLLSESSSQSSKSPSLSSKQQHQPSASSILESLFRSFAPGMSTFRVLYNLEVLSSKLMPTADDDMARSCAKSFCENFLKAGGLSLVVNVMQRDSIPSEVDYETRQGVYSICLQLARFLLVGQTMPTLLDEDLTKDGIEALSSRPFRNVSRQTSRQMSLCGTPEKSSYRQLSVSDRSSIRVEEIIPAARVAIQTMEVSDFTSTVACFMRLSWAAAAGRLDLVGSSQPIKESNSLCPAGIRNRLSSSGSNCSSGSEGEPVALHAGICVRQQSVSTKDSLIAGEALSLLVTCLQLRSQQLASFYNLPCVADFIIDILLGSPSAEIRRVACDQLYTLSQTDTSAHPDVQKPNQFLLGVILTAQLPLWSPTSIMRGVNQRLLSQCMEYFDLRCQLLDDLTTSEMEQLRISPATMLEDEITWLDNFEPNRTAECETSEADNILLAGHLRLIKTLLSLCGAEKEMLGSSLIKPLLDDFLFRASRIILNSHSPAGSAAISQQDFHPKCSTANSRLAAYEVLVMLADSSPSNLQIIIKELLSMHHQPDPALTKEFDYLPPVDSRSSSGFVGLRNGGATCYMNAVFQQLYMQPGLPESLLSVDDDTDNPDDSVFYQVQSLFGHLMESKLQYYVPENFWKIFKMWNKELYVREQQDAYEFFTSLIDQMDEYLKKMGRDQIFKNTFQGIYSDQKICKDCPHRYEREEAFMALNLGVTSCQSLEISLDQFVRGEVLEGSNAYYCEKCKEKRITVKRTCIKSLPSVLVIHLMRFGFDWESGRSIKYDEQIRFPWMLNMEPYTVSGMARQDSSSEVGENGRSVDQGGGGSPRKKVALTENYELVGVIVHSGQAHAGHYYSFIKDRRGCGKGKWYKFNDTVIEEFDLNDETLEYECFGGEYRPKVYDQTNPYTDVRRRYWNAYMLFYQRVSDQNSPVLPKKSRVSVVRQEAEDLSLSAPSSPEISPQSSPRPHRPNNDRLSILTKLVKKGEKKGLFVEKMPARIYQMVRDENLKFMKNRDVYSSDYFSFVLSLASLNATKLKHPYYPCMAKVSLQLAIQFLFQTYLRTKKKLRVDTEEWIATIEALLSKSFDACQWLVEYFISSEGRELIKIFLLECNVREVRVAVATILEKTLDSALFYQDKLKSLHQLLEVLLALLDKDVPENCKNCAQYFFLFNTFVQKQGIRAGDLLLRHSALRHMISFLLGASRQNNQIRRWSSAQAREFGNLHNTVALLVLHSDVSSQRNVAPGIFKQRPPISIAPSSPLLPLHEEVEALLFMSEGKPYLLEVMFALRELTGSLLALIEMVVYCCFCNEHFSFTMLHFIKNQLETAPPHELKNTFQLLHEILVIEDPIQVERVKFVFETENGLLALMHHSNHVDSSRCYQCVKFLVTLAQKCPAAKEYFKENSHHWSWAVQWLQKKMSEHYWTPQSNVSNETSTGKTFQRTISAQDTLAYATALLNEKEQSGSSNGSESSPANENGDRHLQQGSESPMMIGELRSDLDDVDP

Consider `N#Cc1cnn(-c2ccccc2)c1NC(=O)CCl`, for which the “log2 ratio of Biotin-Ahx-Ub-VS probe labelling” value with USP16 is -0.0136; with USP19 it was -0.232; with USP24, -0.338; with USP25, -2.88 (active); with USP28 it was -2.37 (active).
